In the OligoGym collection:

molecular target: IL10; experiment: pooled miR-30 sensor sort-seq; sequence = guide strand; conditions: shRNA
Also: reference of the scale not given here.

Sequence	sensor-assay potency score (higher = more potent)
ATTAAAGGCATTCTTCACCTGC	-0.126
TAGGCTTCTATGTAGTTGATGA	-0.258
TTAACAACAAGTTGTCCAGCTG	-0.0308
TTGATGAAGATGTCAAACTCAC	-0.225
TAACAACAAGTTGTCCAGCTGA	0.191
ATCTCGGAGATCTCGAAGCATG	-1.73
TGAAAGAAAGTCTTCACTCTGC	0.368

molecular target: IL12RB2; experiment: as above; conditions: shRNA

Sequence	sensor-assay potency score (higher = more potent)
TTGAATTTGCTGCAGACACAGC	-0.876
TTAACCATATTCCAGAGCCTGC	-1.49
TTAGCTGTAGAGTATACTCAGT	-0.26
TTGTACAGGATTAACTTGTTAC	-0.744
TTTTGCTTTAATCAACAGCCAC	-1.02
TTTGCTTTAATCAACAGCCACG	-1.11
TTGTCTACTGTAGTCAATGTGC	-0.32
TTCTGGAGCAACACCAACGAAG	-0.95
TACCAGACATCTAACATCCCAG	-0.395
TTGCAGACAAACAAGGTTGTAC	0.163
TTGATTCTTCTGTCAAACTTGT	0.0343
TTGAATTTCATCACTATTGATA	-0.279
